Drawing on the OligoGym collection, this text covers sensor-assay potency score (higher = more potent) for 40 sequences.
Note: reference of the scale not given here.

For the first experiment, the target named is SSX3. Briefly: pooled miR-30 sensor sort-seq; sequence = guide strand. The following applies: shRNA.
CATCTGAGGACGTTGAACCTGA registered a sensor-assay potency score (higher = more potent) of -0.724.
As for TATCATGTTAATCTTCTCAGAG, the sensor-assay potency score (higher = more potent) is -0.0343.
Regarding TTTCTCCGAGACTTTCATCTTT, the sensor-assay potency score (higher = more potent) was -0.136.
On the same count and under the same terms, the figure for TTTTGTATCTTCTCTGGTATTT is -0.981; for TTTGGGTCCAGATATCATGTTA it is -0.75; for ATATCATGTTAATCTTCTCAGA it is -1.24.

The target of the next experiment is SSX4B. The description is as above. The following applies: shRNA.
With TCTCTGATATTTGAGCATCATC, the sensor-assay potency score (higher = more potent) is -2.01.
In the case of AACCATTTTCTTCCTCTGCTGG, the sensor-assay potency score (higher = more potent) was -0.606.
Regarding TGATATTTGAGCATCATCCCTG, the sensor-assay potency score (higher = more potent) was 0.125.
Sequence TTTAGCTTCATATACACATAGA returned a sensor-assay potency score (higher = more potent) of -0.61.
Still for that read-out and setting: the figure for TTTAGTCATGACCTCATAGTTT is -0.792; for TAATCTTCTCCAAGGTACTTGG it is -0.322.
Take TTAATCTTCTCCAAGGTACTTG: the sensor-assay potency score (higher = more potent) was found to be 0.0289.
As to TTCATAAACCACCAGCTGCTTT, the sensor-assay potency score (higher = more potent) is -1.07.
Sequence TTGTTAATCTTCTCCAAGGTAC yielded a sensor-assay potency score (higher = more potent) of -0.679.
For ATTCCTGTGGTTTCGATCGTTA, the sensor-assay potency score (higher = more potent) was -0.284.
Turning to TGTCTTGTTAATCTTCTCCAAG, the sensor-assay potency score (higher = more potent) is -1.4.
For the sequence TTAGTCATGACCTCATAGTTTA, the sensor-assay potency score (higher = more potent) is -0.622.

Another experiment concerns the target SSX5. The experiment is described as above. Particulars: shRNA.
In the case of TGGTATTTGAGAACCAACCCTA, the sensor-assay potency score (higher = more potent) is -0.335.
In the case of TTCTCGGGCGTGATCTTCGGGA, the sensor-assay potency score (higher = more potent) is -0.793.
Still for that read-out and setting: the figure for TTTGAGAACCAACCCTAGGTCT is -0.607; for TTTCTCTCACGCACTCTGTGGG it is -0.559.
AACAGAAACACTAACATCGAAC yielded a sensor-assay potency score (higher = more potent) of -0.742.
The sequence TTCTCTCACGCACTCTGTGGGT returned a sensor-assay potency score (higher = more potent) of -1.32.
Sequence TTGCTTTCTCTCACGCACTCTG showed a sensor-assay potency score (higher = more potent) of 0.108.
With TTGCTCATCAGTGAAAACGCTA, the sensor-assay potency score (higher = more potent) was -0.328.
As for TGCTTTTGCATCTTCTCTGGTA, the sensor-assay potency score (higher = more potent) is -0.325.
The same measure, in the same setting: the figure for TTCATAAATCACCAGTTGCTTT is -1.18; for TACACAAACTGAAATATGCATT it is -0.947; for TTGTTAACCTTCTCAGAGGTAT it is -0.473.

In the next experiment the target is ST6GAL2. Described as above. Particulars: shRNA.
Consider TGCGTCGTAGTACAGCTCGTGG, for which the sensor-assay potency score (higher = more potent) is -0.842.
On the same count and under the same terms, to TACACGTGCACCTCTCTGCACA belongs -0.913; to TTGAATCTTCTCTTTAGTGTTC, 0.135; to AAGTAGTCGTCATCCTCCGGGT, -0.429.
As to TTAATGATGCGTATGGTGGTTT, the sensor-assay potency score (higher = more potent) was -0.296.
AAAGTAGTCGTCATCCTCCGGG gave a sensor-assay potency score (higher = more potent) of 0.386.
As to TTGGTTGAATCTTCTCTTTAGT, the sensor-assay potency score (higher = more potent) was -0.57.
TTTATGTTCAAACCCATCTTGG: the sensor-assay potency score (higher = more potent) was -0.693.
Turning to TAAGATTTGCGGAATATGGGGC, the sensor-assay potency score (higher = more potent) turned out to be 0.141.
On to TTTGGTTGAATCTTCTCTTTAG, for which the sensor-assay potency score (higher = more potent) is -0.877.
